A number with no mark means an inactive call. Active and inactive are the calls of the source.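 The calls were made as follows: active = fitted AC50 no higher than ten times the top tested dose (cut at about 90 µM in these data); inconclusive = flat curve with 30 to 70% signal loss, or bad fit; inactive = AC50 beyond ten times the top dose.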

For orientation: AC50 means the concentration at which the activity in the assay is half-maximal.

This experiment is described as follows: AlphaLISA signal interference compounds, dose response, artefact control, biochemical, TruHit kit (AID 1259339). Conditions: TruHit alphaLISA kit signal interference counterscreen; series mostly up to 80 µM. (Alpha assays give light when donor and acceptor beads are brought close together.)
`CC(C)C(CC(=O)NCc1ccco1)c1ccco1` (stereo unspecified): the concentration at half-maximal activity (AC50) was 66.5 µM (active).

Turning to `O=C(NCCc1ccco1)c1ccc(OCc2cn3ccccc3n2)cc1`, the AC50 entry was “inactive”.

For the compound `Cc1cnc(C)c(N2CCN(C(=O)[C@H]3CC[C@@H](N)C3)CC2)n1`, the AC50 result is “inactive”.

Turning to `NC(=O)C1(N2CCCCC2)CCN(c2ncc(NC(=O)c3cccs3)cc2C(=O)O)CC1`, the AC50 result is “inactive”.

With `Cc1ccc(C(=O)Nc2cnc(N3CCC(C(N)=O)(N4CCCCC4)CC3)c(C(=O)O)c2)cc1`, the AC50 entry was “inactive”.

Turning to `Cc1ccc(-c2cc(C(=O)NCc3ccco3)c3ccccc3n2)o1`, the AC50 was 64.5 µM (active).

`O=C(COc1cccnc1[N+](=O)[O-])c1ccc(Cl)s1`: the AC50 was 23.2 µM (active).

`C[C@H](CO)N1C[C@H](C)[C@@H](CN(C)CC2CCCCC2)OCCCC[C@H](C)Oc2ccc(NS(=O)(=O)c3ccc(F)cc3)cc2C1=O`: the AC50 result is “inactive”.

With `COc1ccc(-c2nc(C)c(C(C)=O)n2O)cc1OC`, the AC50 result is “inactive”.

For `COc1cccc(NC(=O)CN(C)C(=O)c2cc3c(s2)CCC3)c1`, the AC50 was 74.6 µM (active).

Take `c1coc(-c2cn3ccc4ccccc4c3n2)c1`: the AC50 was 81.7 µM (active).

Take `COc1c(C(=O)O)csc1Br`: the half-maximal activity concentration (AC50) was 0.373 µM (active).

On to `O=C(Nc1ccc(OCC(=O)N2CCOCC2)cc1)c1cncc(Br)c1`, for which the AC50 entry is “inactive”.

Turning to `NC(=O)C1(N2CCCCC2)CCN(c2ncc(NC(=O)c3ccccc3)cc2C(=O)O)CC1`, the AC50 result was “inactive”.

Consider `Cc1ccc(-c2nnc(-c3nc(Nc4nc5ccccc5s4)c4ccccc4n3)o2)cc1`, for which the AC50 result was “inactive”.

On to `O=C(COC(=O)CCC(=O)c1cccs1)NCc1ccco1`, for which the AC50 result is “inactive”.

For `O=C(COC(=O)c1ccc(S(=O)(=O)NCc2ccco2)cc1)Nc1ccc(Cl)cn1`, the AC50 was more than 160 µM.

For `CN(C)c1ccc(CN2C[C@H]3CC[C@@H]2CN(C(=O)c2ccncc2)C3)cn1`, the AC50 result was “inactive”.

Regarding `CCOC(=O)C1CCN(C(=O)CN(Cc2ccccc2)S(C)(=O)=O)CC1`, the AC50 entry is “inactive”.

Turning to `O=C(COC(=O)c1cc(-c2ccco2)nc2ccccc12)NCc1ccccc1`, the half-maximal activity concentration (AC50) is 35.1 µM (active).

On to `C=CCNc1ncnc2c1CCN(C(=O)c1ccc(CSC)o1)CC2`, for which the AC50 entry was “inactive”.

Consider `Cc1nc(C)c(C(=O)Nc2ncc([N+](=O)[O-])s2)o1`, for which the half-maximal activity concentration (AC50) was 40.7 µM (active).

On to `O=C(Nc1nccs1)c1cc(-c2ccccn2)nc2c(Cl)cccc12`, for which the AC50 was 2.07 µM (active).

With `O=C(O)Cc1c[nH]c2cccc(O)c12`, the concentration at half-maximal activity (AC50) is 11.3 µM (active).

For the compound `CCCN1CCCn2nc(CNC(=O)[C@H]3CC[C@@H](N)C3)cc2C1`, the AC50 result is “inactive”.

Consider `COc1ccc(NC(=O)CN(C)C(=O)c2cc(-c3ccco3)nc3ccccc23)cc1`, for which the AC50 is 36.6 µM (active).

Turning to `CC1(C)Cc2ccccc2-c2nc(-c3ccccc3)oc(=O)c21`, the concentration at half-maximal activity (AC50) is 33.4 µM (active).

For `Cc1cncc(-c2ccc(S(N)(=O)=O)cc2F)c1`, the AC50 result is “inactive”.

For `O=c1/c(=C/c2ccco2)sc2nc3ccccc3n12`, the AC50 is more than 160 µM.

For `CCCc1cc(C(=O)N2CC[C@H]3CNC[C@H]32)n(C)n1`, the AC50 entry is “inactive”.

Take `Cc1ccccc1C(=O)Nc1cnc(N2CCC(C(N)=O)(N3CCCCC3)CC2)c(C(=O)O)c1`: the AC50 entry was “inactive”.

With `COc1ccc(-c2nnc(-c3nc(Nc4ccc(NC(C)=O)cc4)c4ccccc4n3)o2)cc1`, the AC50 was more than 160 µM.

For the compound `O=C(Nc1nc(-c2ccco2)c(-c2ccco2)s1)c1ccc(F)cc1F`, the AC50 was 4.41 µM (active).

Take `O=C(O)C1Oc2cc3ccccc3cc2O1`: the AC50 was 30.2 µM (active).

For `O=C(Nc1nc(-c2ccco2)c(-c2ccco2)s1)c1ccco1`, the AC50 is 0.98 µM (active).

Regarding `O=C(Nc1ccc2oc(-c3ccncc3)nc2c1)c1ccc2c(c1)OCO2`, the AC50 result is “inactive”.
